# According to PubChem BioAssay (NCI):
# This is part of a sample that, as a whole, favours compounds with a hit. Of some 83,000 tested, about 20% had one in any assay.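 For each line, cells grew in 96-well plates with the test compound present at a single concentration for 48 hours.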 A number with no mark means an inactive call. Active and inactive are the calls of the source. How the source made its calls: active means growth percent below 10; inactive means the rest.
# Assays:
# Assay in all cases: NCI-60 one-dose screen, 48 h (100 = growth as untreated, 0 = no growth, -100 = all killed)
# Details in all cases: 10 µM unless noted
# [1] = tested on: T-47D breast
# [2] = tested on: BT-549 breast
# [3] = tested on: MDA-MB-435 melanoma
# [4] = tested on: MCF7 breast
# [5] = tested on: HCT-116 colon
# [6] = tested on: HCC-2998 colon
# [7] = tested on: KM12 colon
# [8] = tested on: SW-620 colon
SMILES,growth [1],growth [2],growth [3],growth [4],growth [5],growth [6],growth [7],growth [8]
COC1CC(C)C(OC)c2cc(O)cc(c2O)NC(=O)/C(C)=C/C=C\C(C)C(OC(N)=O)/C(C)=C\C(C)C1OC (centres undefined),1.33% (active),-44.8% (active),12.7%,20.8%,-92.8% (active),-11.6% (active),-46.4% (active),
Clc1ccccc1C(c1ccccc1)(c1ccccc1)n1ccnc1,13.4%,42.5%,33.8%,18.3%,,52%,27%,43.6%
CC(C)c1ccc(Nc2n[nH]c(=S)s2)cc1,85.6%,96.2%,97.1%,101%,101%,91%,,
COc1cc2c(c(OC)c1OC)-c1ccc(NCc3ccccc3)c(=O)cc1[C@@H](NC(C)=O)CC2,59.4%,0.422% (active),-54.8% (active),,9.33% (active),10.6%,12.7%,16.6%
CC12CCC(O)CC1=CCC1C2CCC2(C)C3=NN=CC3CC12 (centres undefined),110%,124%,53%,,108%,107%,94.3%,103%
CN=C(N)N/N=C(\C)c1ccc2c(c1)Cc1ccccc1-2,-65.4% (active),-6.1% (active),-73.1% (active),-99.3% (active),-100% (active),-98.5% (active),-79% (active),
CCCOC(=O)c1nc(N(CC2CCCCC2)C(=O)NC)sc1/N=C/c1ccccc1,15.2%,18.9%,-46.9% (active),3.21% (active),-25.6% (active),-78.7% (active),7.21% (active),
S=C(S)OCN1CCOCC1,88.1%,100%,88.4%,,98.8%,97.4%,,74.8%
S=C1SCN(Cc2cccs2)CN1Cc1cccs1,56.5%,98.5%,93.3%,,,116%,91.2%,82.4%
O=C(O)c1cccc2cccc(-c3c4ccc(=O)c(O)c-4oc4c(O)c(O)ccc34)c12,98.9%,93.8%,100%,101%,91.2%,96.2%,96%,
CCCN(CCC)C(=O)c1ccc(C)cc1,78.5%,102%,104%,,98.3%,87.4%,102%,94.9%
CC1(O)CCCCCC1,97%,96.1%,103%,,99.4%,98.8%,106%,100%
N=C1C=C(N)C(=O)c2ccccc21,-46.1% (active),-99.1% (active),-75.7% (active),,-98.7% (active),-99.5% (active),-82.4% (active),-85% (active)
CCc1cnc2ccccc2c1/C=C/c1ccc(N(C)C)cc1,31.3%,49.8%,7.56% (active),20%,24.6%,68.4%,25.5%,
O=[N+]([O-])CC(O)c1ccccc1 (centres undefined),100%,112%,91.1%,,78.6%,98.9%,97.4%,105%
COc1ccc(NC(=O)/C(=C/N2C(=O)/C(=C/c3ccc(OC)c(OC)c3)NC2=S)C(C)=O)cc1,19.1%,55.2%,72.2%,40.9%,73.7%,88.7%,95.1%,
O=C1c2ccccc2Cc2cccc(Cl)c21,92.8%,93.3%,120%,,,81%,106%,112%
O=[N+]([O-])c1ccc(C2N(Cc3ccc(Cl)cc3)CCN2Cc2ccc(Cl)cc2)cc1,90%,98.2%,91.5%,,72.8%,95.4%,101%,98.1%

SMILES,growth [1],growth [2],growth [3],growth [4],growth [5],growth [6],growth [7],growth [8]
Cc1ccc(NC2=CC(=O)C(=O)c3ccccc32)cc1,21.1%,-41.1% (active),-80.5% (active),,-26.9% (active),28.4%,22.1%,-19.6% (active)
Cc1cc2cccnc2c2ncccc12,2.22% (active),36%,35.9%,,14%,29.5%,28.5%,31.6%
CCN(CC)CC(O)c1cc(-c2ccc(Cl)cc2)nc2cc(Cl)ccc12 (centres undefined),12.9%,81.6%,13.1%,,-0.822% (active),26.4%,-36.6% (active),31.5%
O=S(=O)(O)c1cnccn1,78.6%,95.3%,105%,,86.5%,102%,98.9%,112%
O=[n+]1c2ccccc2n([O-])c2cc(Cl)ccc21,46.8%,74.7%,100%,,28.7%,93.5%,79%,53.2%
O=C1C(=O)c2cccnc2-c2ncccc21,-68.8% (active),-11.7% (active),-69.6% (active),,-100% (active),30.5%,-47.2% (active),-95.6% (active)
c1ccc(C2NCCNC2c2ccccc2)cc1 (centres undefined),104%,103%,102%,103%,,,110%,101%
S=C=Nc1ccc(N2CCOCC2)cc1,74.3%,97.1%,92%,,86.6%,99.3%,103%,103%
CC(C)=CCCC(C)C1=C(O)C(=O)C(C)=CC1=O (centres undefined),-66.9% (active),24.7%,102%,,-85.2% (active),100%,86.8%,-49.5% (active)
Cc1cc(C)c([I+]c2c(C)cc(C)cc2C)c(C)c1,0.613% (active),-86.4% (active),-81.2% (active),,-87.1% (active),-85.5% (active),-75.9% (active),-40.1% (active)
COc1ccc2c(c1OC)OCC(CN(C)C)C2=O (centres undefined),69.5%,82.4%,96.1%,,77.6%,105%,96.8%,-78.3% (active)
CCOc1ccc(C(C[N+](=O)[O-])Sc2ccccc2N)cc1 (centres undefined),42.8%,-74.9% (active),3.44% (active),,,-82.3% (active),-51.3% (active),-40.4% (active)
COc1cc(/C=C/c2ccnc3ccccc23)cc(OC)c1OC,41.1%,11.7%,-8.94% (active),16.1%,,34.6%,12.4%,17.4%
CC(C)(C)c1ccc(O)c(-c2ccccc2)c1,109%,131%,124%,,102%,103%,104%,98.9%
Oc1c(Cl)cc(Cl)cc1C=NCC1CCC(CN=Cc2cc(Cl)cc(Cl)c2O)CC1 (centres undefined),71.4%,90.4%,88.8%,78.1%,74.9%,107%,93.6%,
CN(C)c1ccc2cc3c(cc2c1)Oc1ccccc1N3.[Cl][Zn][Cl],-18.9% (active),105%,6.73% (active),3.32% (active),8.67% (active),103%,79.6%,
COC(=O)c1ccc(=O)c2nc3/c(=C/O)c(O)cc(=O)c3[nH]c12,25.6%,5.85% (active),23.4%,2.95% (active),,24.9%,31.1%,
CN1CCC(CN2c3ccccc3Sc3ccccc32)C1 (centres undefined),93.6%,89.4%,88.5%,97.7%,,41.4%,97.2%,
